# Reference: the OligoGym collection
# Target: VAX1
# Assay: pooled miR-30 sensor sort-seq; sequence = guide strand
# Settings: shRNA
row,Sequence,sensor-assay potency score (higher = more potent)
1,TTTTGTTTTTTTATCCCGCGTT,-0.396
2,TTCTTTTGTTTTTTTATCCCGC,-0.672
3,TTTACTTTTGTTACAATCCTCA,-0.228
4,TTGGGCAGGATGATCTCTCGGA,-0.0889
5,TTCTTTATTGTTGGTCCGGGAG,-1.06
6,TTACTTTTGTTACAATCCTCAG,-1.22
7,TCTCGGACCAGGATCCGGCGGC,-0.716
8,TTCTTCTGCTTGGTGCGCCGGT,-0.49
9,TACTTTTGTTACAATCCTCAGC,-0.412
10,TTTTGTTACAATCCTCAGCAGC,-0.447
11,TTTGTTTTTTTATCCCGCGTTT,-0.944
12,TGGAACTCCATCTCCAGCCGAT,-1

# Target: VDAC1
# Assay: as above
# Settings: shRNA
row,Sequence,sensor-assay potency score (higher = more potent)
1,TAGTGTATTGTCGGTATTCCAT,-0.621
2,TCTGAGTGTATCCTAAACCTAT,-0.562
3,TATCCTAAACCTATCAGGCTGG,-0.545
4,TTACTGTTTCCTGCTGTCCAGG,-1.19
5,TAGGTGAGAAGGATGAATCGAA,0.744
6,ATTCACATTAGTGTGAAGCTGG,0.0233
7,TTTGTTTTCAAATCAAGCTTTA,-0.535
8,TTTTGTTTTCAAATCAAGCTTT,-0.155
9,TCTTCCACAGTAATCTCGGTGC,-0.38
10,TTCTCTGTAAACGTCAGGCCGT,-0.7
11,TTCACTTTAGCCGAGAAGCAGG,-0.473
12,TTAGAGTCTGAGTGTATCCTAA,-0.253

# Target: VDAC3
# Assay: as above
# Settings: shRNA
row,Sequence,sensor-assay potency score (higher = more potent)
1,TCCTTTGTTGAAGACATCCTTA,-0.879
2,TCTGGTAGATAGAACCTCCAAA,-0.313
3,TTCAATCTTCTCATTCACCTTC,0.828
4,TTGGTTTTCAGGTCTATCTTGA,0.398
5,TCTATATCAACATTACTGCCAA,-0.2
6,TTCATTTCTCTTCACTTCCAGG,-0.789
7,TTCAGGTCTATCTTGACCATGC,-0.432
8,TAGAGTATTGTCTGTGTTCCAT,-0.216
9,TTGTCTGTGTTCCATTTCTGGG,-1.15
10,TTTCAGGTCTATCTTGACCATG,-1.45
11,TTATATTTGGTTTCTAGGTTGC,-0.0958
12,TATCAGTGTAAGCATGACCAGA,-0.976

# Target: VGLL2
# Assay: as above
# Settings: shRNA
row,Sequence,sensor-assay potency score (higher = more potent)
1,TTGACTTCTCTTTACTTCTCTA,-0.415
2,TTACTTCTCTACCACAGTCTTA,-0.551
3,TAAGTGAAGAGGACGCAGCGGG,-0.197
